Compounds with a hit are over-represented: about 6.1% of the library has one in this group of screens.
Tau fil binding = binds recombinant human tau filaments | recombinant tau filaments, thioflavin S fluorescence, 15 h; filaments grown with octadecylsulfate alongside compound | Potency, µM (highest dose often 57.1 µM) | actives 2% (n = 71,000) | AID 596;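 note: actives lower thioflavin S fluorescence by blocking filaments or displacing dye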
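Recombinant tau protein (human, 1 uM final) plus 30 uM ODS in HEPES pH 7.4 with NaCl, DTT and thioflavine S. Compound present from the start; fluorescence at 510 nm after 15 h, 37 C.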
FLuc inh = inhibitors of firefly luciferase | Potency, µM (series often up to 57.1 µM), usual class: inhibitors | purified firefly luciferase, luminescence, 8 min | actives 2.2% (n = 72,000) | AID 411; note: nearly all actives have a fitted effect of over 40% in size
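Compounds were tested as concentration series (qHTS) against purified P. pyralis luciferase with luciferin and 10 uM ATP in 50 mM imidazole pH 7.2, 50 mM KCl, 7 mM MgCl2, 0.01% Tween 20, 0.05% BSA. Luminescence was read after 8 min at ambient temperature.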
Hsp90 Hop PPI = changes Hsp90-Hop TPR2A binding signal, up or down. AlphaScreen TPR2A-His6 binding biotin-Hsp90 C-terminal peptide. Potency, µM (doses to about 57 µM). actives 0.44% (n = 71,000). AID 595; active = well fitted curve in either direction with a large enough effect; inconclusive = small, poorly fitted or top-dose-only effect, or another doubt
Bst PK mod = alters activity of Bacillus stearothermophilus pyruvate kinase. purified pyruvate kinase, luminescence ATP production; ribose 5-phosphate activator present at AC10. Potency, µM. actives 1.2% (n = 51,000). AID 361; in the data active = potency below about 11 µM; inconclusive = mostly about 12 µM to 25 µM;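 the screen sought inhibitors and activators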
ERK AVP block = blocks ERK signaling stimulated by vasopressin | HEK293-V1b, vasopressin-stimulated pERK AlphaScreen | Potency, µM (highest dose often 57.5 µM), actives largely listed as inhibitors | actives 0.99% (n = 72,000); note: nearly all actives have a fitted effect of over 55% in size
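HEK293 cells stably expressing V1b receptor, seeded overnight in 1% FBS, were treated with compounds for 30 min at 37C, then stimulated 5 min with 25 nM vasopressin; phospho-ERK read by AlphaScreen SureFire after lysis.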
ALOX15 inhib = blocks human 15-lipoxygenase activity. P16050. purified 15hLO-1, xylenol orange hydroperoxide absorbance. Potency, µM (titrated, usually from 57.1 µM), usual class: inhibitors. actives 1.4% (n = 74,000); note: nearly all actives have a fitted effect of over 55% in size
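Purified human 15hLO-1 (40 nM) in 25 mM Hepes pH 7.5, 0.01% Triton X-100, preincubated 15 min RT with compound, then 50 uM arachidonic acid for 6 min. Hydroperoxide read by ferrous/xylenol orange, 30 min; 573/405 nm absorbance ratio gave progress.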
Each line names hits and unclear results; the compound was inactive in the other large screens; ! = not confirmed by another sample. Unless noted, calls come from the whole dose curve; as a rule, active = well fitted curve in the direction sought with a large enough effect; inconclusive = small, poorly fitted or top-dose-only effect, or another doubt; inactive = no such curve, though single readings can be large; an effect the other way counts as inactive or inconclusive.

COc1ccc(CNc2ncncc2-c2cccc(NS(C)(=O)=O)c2)c(OC)c1	none (no result: Bst PK mod)
O=C1CC(c2ccc3c(c2)OCO3)Sc2nc3ccccc3n21 (stereo not given)	FLuc inh 4µM, Bst PK mod 4.5
CCOC(=O)c1[nH]cnc1C(=O)O	Hsp90 Hop PPI 25.1µM
O=C1CC(c2ccco2)Sc2nc3ccccc3n21 (stereo not given)	ALOX15 inhib inconclusive (no result: Bst PK mod)
CCCCc1ccc(C2C(C#N)=C(N)SC(N)=C2C#N)s1	Tau fil binding 0.32µM, ALOX15 inhib 0.79µM (no result: Bst PK mod)
COc1ccc(Nc2nc(N)nc(CSc3n[nH]c(-c4ccccc4)n3)n2)cc1	none (no result: Bst PK mod)
O=C(NCc1ccncc1)C12CC3CC(CC(C3)C1)C2	none
COc1cc2cc(C(c3nnnn3C(C)(C)C)N3CCc4ccccc43)c(=O)[nH]c2cc1OC (stereo not given)	none
COc1cc(C(Nc2ccc3c(c2)OCO3)C(=O)NC2CCCCC2)cc(OC)c1OC (stereo not given)	Hsp90 Hop PPI inconclusive, ERK AVP block inconclusive, ALOX15 inhib 0.63µM
CC(=O)C1=C(C)Nc2cc(C(F)(F)F)ccc2S1	Tau fil binding 32µM, ALOX15 inhib 13µM (no result: Bst PK mod)
CN(C(=O)c1ccccc1)c1nc2ccccc2s1	FLuc inh 6.3µM, Bst PK mod 8.5
O=c1nc2n(c3ccccc13)Cc1ccccc1-2	none
CN1CCN(CN2C(=O)C3C4C=CC(C3C2=O)C2C3C(=O)N(CN5CCN(C)CC5)C(=O)C3C42)CC1 (stereo not given)	none (no result: Bst PK mod)
C=CC(=O)CC	none (no result: FLuc inh, Bst PK mod)
CCOc1ccc2nc(N3CCC(C(=O)N4CCN(C(=O)c5ccco5)CC4)CC3)sc2c1	FLuc inh 7.9µM (no result: Bst PK mod)
CCCCCCCC[N+](CCCCCCCC)(CCCCCCCC)CCCCCCCC	ALOX15 inhib 20µM (no result: FLuc inh, Bst PK mod)
ClCCCl	none (no result: FLuc inh, Bst PK mod)
Nc1ccc(S(=O)(=O)O)cc1	none (no result: FLuc inh, Bst PK mod)
N#CCCn1c(=O)c(-c2cc(F)cc(F)c2)nc2cnc(Oc3cccc(Cl)c3)nc21	ERK AVP block inconclusive (no result: Bst PK mod)
O=C1CC(C(F)(F)C(F)(F)C(F)(F)C(F)F)=Nc2ccccc2N1	none (no result: Bst PK mod)
C(=N\n1cnnc1)/c1cn(-c2cccs2)nc1-c1ccccc1	FLuc inh 25µM, Bst PK mod inconclusive
Cc1cc(NCCN2CCOCC2)n2ncc(-c3ccccc3)c2n1	FLuc inh 20µM (no result: Bst PK mod)
Nc1nc(CSc2n[nH]c(-c3ccccc3)n2)nc(Nc2ccccc2)n1	ERK AVP block 25µM (no result: Bst PK mod)
COc1cccc(Cn2c(=O)cnc3cnc(OCc4ccccc4)nc32)c1	Tau fil binding inconclusive (no result: Bst PK mod)
CCc1ccc(NC(=O)NCCN2CCc3ccccc3C2)cc1	Tau fil binding 13µM, ALOX15 inhib inconclusive
CC1Cc2ccccc2N1C(=O)c1cccnc1 (stereo not given)	none
O=C(Cc1coc2cc3c(cc12)CCC3)OCc1cc(=O)n2c(n1)sc1ccccc12	ALOX15 inhib 20µM
CC(C)(C)n1ncc2c(=O)n(CC(=O)c3ccc(Cl)cc3)cnc21	FLuc inh 20µM (no result: Bst PK mod)
O=c1cc(-c2ccccc2)nc2n1Cc1ccccc1-2	Bst PK mod 0.88
C/C(=C\CNc1ncnc2c1ncn2[C@@H]1O[C@@H](CO)[C@@H](O)[C@H]1O)CO	none (no result: Bst PK mod, ERK AVP block, ALOX15 inhib)
CCOc1ccc(NC(=O)Nc2ccc3nccnc3c2)cc1	Tau fil binding 25µM (no result: Bst PK mod)
N#CCCn1c(=O)c(-c2cc(F)cc(F)c2)nc2cnc(N3CCOCC3)nc21	none (no result: Bst PK mod)
Cc1ccc(C2C(C#N)=C(N)Oc3c2oc(CO)cc3=O)o1 (stereo not given)	none
Cc1cc(NCCCn2ccnc2)n2ncc(-c3ccccc3)c2n1	FLuc inh 1.6µM, Bst PK mod 2
Cc1ccc2nc3ccc(N4CCCC4)nn3c(=O)c2c1	FLuc inh inconclusive, ALOX15 inhib 25µM
N#CC1=C(N)S[C@H](C(=O)C23CC4CC(CC(C4)C2)C3)[C@H]1c1ccncc1	ALOX15 inhib 13µM
COc1nc(Cl)nc(Cl)c1Cl (tested in a mixture with another compound)	none (no result: Bst PK mod)
CCC(CC)c1nnc(NC(=O)c2c(-c3ccccc3)noc2C)s1	none (no result: Bst PK mod)

Assay outcomes as filed in PubChem BioAssay.
